Inconclusive results are not listed. Activity calls are given as the source filed them. Unless noted, the call rests on the fitted dose curve; in most records, active means well fitted curve in the direction sought with a large enough effect in the repeat runs; inconclusive means weak or mixed curves; inactive means no such curve, though single readings can be large; an effect the other way counts as inactive or inconclusive.

Assay [1] in a line: qHTS assay to identify small molecule agonists of the vitamin D receptor (VDR) signaling pathway - cell viability counter screen (AID 743224). Further: nearly all actives have a fitted effect of over 50% in size. The gist of the method:
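VDR-bla cells, 4 h after plating, exposed to compounds for 16 h at 37C; viability then read in the same wells as CellTiter-Glo luminescence after 30 min at room temperature, following the bla FRET read.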

Assay [2] in a line: qHTS assay to identify small molecule agonists of the NFkB signaling pathway (AID 1159509; active means well fitted curve in the direction sought with a large enough effect in the signal ratio in the repeat runs, not every such curve was filed as active; the % refers to the signal ratio). The method in brief: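 ME-180 NFkB-bla, 2,000 cells/well, overnight plating; cpd pinned in DMSO, 5 h 37 C; B/G FRET substrate 1.5 h RT; ex 405, em 460/530 nm.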
For orientation: qHTS replaces the single test concentration by a dilution series.

The nature of assay [3]: qHTS assay to identify small molecule agonists of the NFkB signaling pathway - cell viability counter screen (AID 1159515; calls by dose curve; further: nearly all actives have a fitted effect of over 55% in size). The gist of the method: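 NFkB-bla ME-180 cells, 2,000/well, plated overnight at 37 C; compound added for 5 hr at 37 C. Viability read in the same wells as the bla reporter, by CellTiter-Glo luminescence after 30 min at room temperature.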
Assay [4] can be described thus: qHTS assay to identify small molecule agonists of the endoplasmic reticulum stress response signaling pathway (AID 1159516; active means well fitted activation curve with a large enough effect in the signal ratio in the repeat runs, not every such curve was filed as active; the % refers to the signal ratio). The gist of the method:
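CellSensor ESRE-bla HeLa cells, 1,500 per well, plated overnight, then exposed to compounds for 5 hr at 37 C. Beta-lactamase reporter read with LiveBLAzer B/G FRET substrate after 2 hr at room temperature, 405 nm excitation, 460 and 530 nm emission.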

Assay [5] is described as follows: qHTS assay to identify small molecule agonists of the endoplasmic reticulum stress response signaling pathway - cell viability counter screen (AID 1159517; calls by dose curve;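 further: HeLa cells carrying an ER stress response element beta-lactamase reporter; nearly all actives have a fitted effect of over 50% in size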). The gist of the method: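 CellTiter-Glo was added to wells already read for beta-lactamase FRET, and luminescence was recorded 30 min later. Cells: ESRE-bla HeLa, 1,500 per well, compound exposure 5 hr at 37 C.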

A short description of assay [6]: qHTS assay to identify small molecule antagonists of the retinoid-related orphan receptor gamma (ROR-gamma) signaling pathway - cell viability counter screen (AID 1159520). Further: nearly all actives have a fitted effect of over 50% in size. The gist of the method:
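Tet-on ROR gamma CHO cells (1,000/well) were plated 4 hr, given compounds in DMSO for 2 hr at 37 C, then induced with 1 uM final doxycycline for 16 hr. Viability was read as ATP by CellTiter-Glo luminescence after 30 min.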

In assay [7] the target is Nuclear receptor ROR-gamma (Homo sapiens) (UniProt P51449). Kind of assay: qHTS assay to identify small molecule antagonists of the retinoid-related orphan receptor gamma (ROR-gamma) signaling pathway (AID 1159521;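 further: CHO cells with doxycycline inducible ROR-gamma driving an RORE luciferase reporter; top concentration of the series differs between compounds; nearly all actives have a fitted effect of over 50% in size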). The gist of the method: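 Decreased RORE-driven luciferase luminescence indicates antagonism. Tet-on RORγ CHO cells received compound, then 1 uM final doxycycline 2 h later; signal read after 16 h incubation.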

A short description of assay [8]: qHTS assay to identify small molecule agonists of the AP-1 signaling pathway - cell viability counter screen (AID 1159525; calls by dose curve; further: nearly all actives have a fitted effect of over 55% in size). The method in brief: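 ME-180 AP-1-bla, 2500 cells/well, Opti-MEM + 0.5% dialyzed FBS; overnight 37 °C; cpd 15-pt titration, 5 h 37 °C; CellTiter-Glo 30 min RT; luminescence read; normalised to TOAB and DMSO controls.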
A short description of assay [9]: qHTS assay to identify small molecule agonists of the AP-1 signaling pathway (AID 1159526; calls by dose curve; further: potency means the concentration at half of the fitted maximal effect).
Assay [10] addresses Retinoic acid receptor RXR-alpha (Homo sapiens) (UniProt P19793). The assay is described as follows: qHTS assay to identify small molecule agonists of the RXR signaling pathway (AID 1159527; calls by dose curve; further: nearly all actives have a fitted effect of over 35% in size). The gist of the method: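 16 hr incubation of compound-treated RXR-alpha-UAS-bla HEK 293T cells (2% charcoal-stripped FBS, 37 C) preceded a 2 hr room-temperature LiveBLAzer FRET substrate step and blue/green fluorescence measurement.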

Assay [11] is described as follows: qHTS assay to identify small molecule agonists of the RXR signaling pathway - cell viability counter screen (AID 1159529). The gist of the method:
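In this parallel viability measure, GeneBLAzer RXR-alpha HEK 293T cells (2% charcoal-stripped FBS) were given a 5 hr preincubation, treated with compounds 16 hr at 37 C, and read by CellTiter-Glo luminescence.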

The nature of assay [12]: qHTS assay to identify small molecule antagonists of the retinoid acid receptor (RAR) signaling pathway - cell viability counter screen (AID 1159551). Further: nearly all actives have a fitted effect of over 35% in size. The gist of the method: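 C3RL4 RARE-luciferase cells, 1,000/well, incubated overnight, then dosed with compound plus 1 uM retinol (final). After 6 hr at 37 C, viability read by CellTiter-Glo ATP luminescence following 30 min at room temperature.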

The nature of assay [13]: qHTS assay to identify small molecule antagonists of the estrogen related receptor (ERR) signaling pathway from Tox21 library - cell viability counter screen (AID 1224834). Further: nearly all actives have a fitted effect of over 30% in size. The gist of the method:
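ERR reporter cells, 2,000 per well, rested 6 h, then exposed to compound in DMSO for 17.5 hours at 37 C. Viability read as fluorescence after 30 min with CellTiter-Fluor.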

Assay [14] has as its target Luciferin 4-monooxygenase (Photinus pyralis) (UniProt P08659). Kind of assay: qHTS assay to identify small molecule inhibitors of firefly luciferase (AID 1224835). Further: nearly all actives have a fitted effect of over 25% in size. The method in brief: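 Quantitative HTS format; KM concentrations of both substrates. Purified P. pyralis FLuc activity quantified from luminescence images.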
Assay [15] in a line: qHTS assay to identify small molecule agonists of the constitutive androstane receptor (CAR) signaling pathway - cell viability counter screen (AID 1224836). Further: nearly all actives have a fitted effect of over 45% in size. The method in brief:
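Using CellTiter-Fluor, viability of HepG2 cells harbouring hCAR and CYP2B6-2.2kb was measured following 23 h incubation with a 15-concentration compound series plus PK11195 (0.75 uM final).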

Assay [16] is described as follows: qHTS assay to identify small molecule antagonists of the vitamin D receptor (VDR) signaling pathway - cell viability counter screen (AID 743225). Further: nearly all actives have a fitted effect of over 50% in size. The method in brief: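 Parallel cytotoxicity test: VDR-UAS-bla HEK 293T, 3 nM (final) 1-alpha,25-dihydroxyvitamin D3 with test compound, 16 h, 37C. Endpoint is CellTiter-Glo luminescence in the same wells.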
Assay [17] can be described thus: qHTS assay to identify small molecule antagonists of the retinoic acid receptor (RAR) signaling pathway (AID 1159552; further: nearly all actives have a fitted effect of over 50% in size). The method in brief:
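C3RL4 RARE-luc cells, overnight plating; retinol 1 uM final added right after compound; 6 hr 37 C; luciferase read at 30 min RT.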

A short description of assay [18]: qHTS assay to identify small molecule agonists of the retinoic acid receptor (RAR) signaling pathway (AID 1159553). To be noted: C3RL4 RARE luciferase reporter, agonist, 6 h; activation: at 73.3 µM (top of the series) unless noted. The method in brief:
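C3RL4 RARE-luciferase cells were seeded at 1,000/well and grown overnight at 37 C, then exposed to compounds for 6 hr at 37 C, 5% CO2. Luciferase reagent was added and luminescence was read after 30 min at room temperature.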

Assay [19] is described as follows: qHTS assay to identify small molecule antagonists of the estrogen related receptor (ERR) signaling pathway - cell viability counter screen (AID 1224818). The method in brief:
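ERR cells, 2,000 per well, compound added after 6 h and incubated 17.5 h at 37 C. Viability read by CellTiter-Fluor fluorescence after a further 30 min at 37 C.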

The nature of assay [20]: qHTS assay to identify small molecule antagonists of the estrogen related receptor signaling pathway with the pleiotropic PPARgamma coactivator (PGC) cell viability counter screen (AID 1224822). The method in brief:
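PGC/ERR cells rested 6 h, then compound-treated 17.5 h at 37 C. CellTiter-Fluor added for 30 min at 37 C, viability measured by fluorescence intensity.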

Chain of Retinoic acid receptor RXR-alpha (Homo sapiens) (P19793 whole entry, looked up): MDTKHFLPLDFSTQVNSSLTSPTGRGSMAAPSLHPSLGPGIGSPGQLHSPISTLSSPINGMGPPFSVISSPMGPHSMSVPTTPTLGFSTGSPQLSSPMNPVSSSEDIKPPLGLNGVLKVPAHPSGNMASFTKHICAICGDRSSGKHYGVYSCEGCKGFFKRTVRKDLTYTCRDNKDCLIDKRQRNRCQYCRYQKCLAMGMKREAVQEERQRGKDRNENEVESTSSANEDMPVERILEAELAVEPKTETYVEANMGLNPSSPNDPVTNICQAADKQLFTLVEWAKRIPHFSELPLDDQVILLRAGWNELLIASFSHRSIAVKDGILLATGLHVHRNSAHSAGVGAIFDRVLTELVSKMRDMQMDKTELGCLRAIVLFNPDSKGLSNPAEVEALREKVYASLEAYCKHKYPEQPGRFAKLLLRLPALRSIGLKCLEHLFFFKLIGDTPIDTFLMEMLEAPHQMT
Chain of Luciferin 4-monooxygenase (Photinus pyralis) (P08659 whole entry, looked up): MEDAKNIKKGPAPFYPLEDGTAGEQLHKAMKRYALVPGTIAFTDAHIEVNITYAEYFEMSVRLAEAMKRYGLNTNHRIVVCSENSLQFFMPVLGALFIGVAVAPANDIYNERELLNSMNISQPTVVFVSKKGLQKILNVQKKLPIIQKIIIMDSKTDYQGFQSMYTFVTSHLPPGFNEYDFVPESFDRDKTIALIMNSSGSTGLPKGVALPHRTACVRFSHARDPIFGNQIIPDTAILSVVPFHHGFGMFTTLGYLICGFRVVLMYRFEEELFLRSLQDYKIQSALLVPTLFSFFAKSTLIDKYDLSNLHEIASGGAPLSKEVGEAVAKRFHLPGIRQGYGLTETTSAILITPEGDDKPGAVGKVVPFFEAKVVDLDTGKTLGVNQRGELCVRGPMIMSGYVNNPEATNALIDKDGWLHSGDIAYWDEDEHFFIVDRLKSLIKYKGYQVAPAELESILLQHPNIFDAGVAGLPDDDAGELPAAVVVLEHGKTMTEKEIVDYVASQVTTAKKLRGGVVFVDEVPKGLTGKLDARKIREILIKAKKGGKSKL

For the compound `CN(N=O)c1ccccc1`, the compound was classed as inactive in [1], in assay [2], in assay [3], in assay [4], in [5] and in assay [12]. For the same compound, the Potency entry in assay [6], in assay [7], in assay [8], in [9], in assay [10] and in assay [11] was “inactive” each time. The Potency result in [13], in [14] and in assay [15] was “inactive” throughout.

On to `CN(C)[C@@H]1C(=O)C(C(N)=O)=C(O)[C@@]2(O)C(=O)C3=C(O)c4c(O)cccc4[C@@](C)(O)[C@H]3C[C@@H]12`, for which the call in [2], in assay [3], in assay [4], in assay [5] and in assay [12] was inactive. For the same compound, the Potency result in [6], in assay [8], in [9], in assay [10], in assay [11] and in assay [13] was “inactive” each time. Further, the Potency entry in [15] is “inactive”.

For the compound `ClCc1cccnc1`, the result in [1], in assay [2], in [3], in assay [4], in [5] and in assay [12] was inactive. Also, the Potency entry in assay [6], in assay [7], in [8], in assay [9], in [10] and in assay [11] was “inactive” each time. Moreover, the Potency entry in [13] and in assay [15] was “inactive” each time.

Consider `Nc1ccc(Cc2ccc(N)cc2)cc1`, for which the compound was called inactive in assay [1], in assay [16], in assay [2], in assay [3], in assay [4] and in [5]. Moreover, the compound was called inactive in assay [12]. The Potency result in assay [6], in assay [7], in [8], in assay [9], in [10] and in assay [11] was “inactive” throughout. Moreover, the Potency result in assay [17], in [18] and in assay [13] was “inactive” in each case.

Take `OC(O)C(Cl)(Cl)Cl`: the compound was called inactive in assay [1], in assay [16], in assay [2], in assay [3], in [4] and in [5]. In addition, the compound was called inactive in assay [12]. Also, the Potency entry in assay [6], in assay [8], in [9], in assay [10], in assay [11] and in assay [17] was “inactive” throughout. Moreover, the Potency entry in assay [18], in [13] and in [15] was “inactive” throughout.

`CN1C(=O)CN=C(c2ccccc2)c2cc(Cl)ccc21`: the compound was classed as inactive in [1], in [16], in assay [2], in assay [3], in [4] and in assay [5]. In addition, the result in [12] was inactive. In addition, the Potency entry in assay [6], in assay [7], in [8], in [9], in assay [10] and in [11] was “inactive” each time. Further, the Potency result in assay [18], in assay [13] and in assay [15] was “inactive” in each case.

For the compound `CC(NC(C)(C)C)C(=O)c1cccc(Cl)c1` (configuration not stated), the result in [1], in assay [2], in assay [3], in [4], in [5] and in assay [12] was inactive. For the same compound, the outcome in [19] and in assay [20] was inactive. The Potency entry in [6], in [7], in [10], in assay [11], in assay [13] and in assay [14] was “inactive” throughout. Besides, the Potency result in [15] is “inactive”. For the same compound, the Potency in assay [9] was 36.8 µM (active).

Take `C#CCN(C)[C@H](C)Cc1ccccc1`: the call in [1], in assay [16], in assay [2], in assay [3], in assay [4] and in [5] was inactive. The call in [12] was inactive. In addition, the Potency entry in [6], in assay [8], in assay [9], in assay [10], in [11] and in assay [17] was “inactive” in each case. The Potency result in assay [18], in assay [13], in assay [14] and in [15] was “inactive” in each case.

For the origin of these results see PubChem BioAssay (Tox21).
